Experimental data taken from PubChem BioAssay AID1117319 (Southern Research Institute, 2015).
The campaign covered roughly 260,000 compounds. About 1,500 (0.58%) were called active. Another 5% or so got no clear call; they are omitted.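 The calls were made as follows: active = inhibition above a set limit at one or more doses, reproduced on every date tested; inconclusive = results disagree between test dates, or hit never tested in dose response; inactive = the rest.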 A selection follows. Measured potencies and affinities stand elsewhere.

Target: Virion infectivity factor (Human immunodeficiency virus type 1 group M subtype B (isolate BH10)) + Virion infectivity factor (Human immunodeficiency virus type 1 group M subtype B (isolate BRU/LAI)) + Virion infectivity factor (Human immunodeficiency virus type 1 group M subtype B (isolate PCV12)) + Virion infectivity factor (Human immunodeficiency virus type 1 group M subtype B (isolate HXB2)) + DNA dC->dU-editing enzyme APOBEC-3G (Homo sapiens) (UniProt P69720+P69721+P69722+P69723+Q9HC16)
Test: HIV-1 Vif–A3G interaction blockers – biochemical, TR-FRET, GST-Vif 1-94, biotin-A3G peptide, dose response retest, primary screen (AID 1117319);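 also: Vif residues 1-94 fused to GST binding biotinylated APOBEC3G peptide 110-148; 0% = full assay without inhibitor and 100% = GST in place of GST-Vif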
Settings: TR-FRET GST-Vif / biotin-A3G peptide binding; hits give high values

inhibition, inactive:
COc1ccc(CCNC(=O)COC(=O)/C=C/c2ccc(OCC#N)c(OC)c2)cc1OC 5.39%, CC(=O)Nc1ccc(NC(=O)Cn2ccc([N+](=O)[O-])n2)cc1 11.7%, COc1cccc(C2CC(c3cccs3)=NN2C(=O)CSC2=NN3CCCC(=O)N=C3S2)c1OC (stereo not drawn) 0.81%, O=C(c1ccco1)N1CCN(Cc2cc(=O)c(OCc3cccc(F)c3)co2)CC1 -1.67%, S=c1nc(-c2ccccc2)oc2c1CCCC2 2.15%, O=[N+]([O-])c1ccc(-c2nc(=S)c3c(o2)CCCC3)cc1 0.66%, Cc1nc2oc3ccccc3c(=O)c2cc1C(=O)O -10.2%, Cc1ccc(C)c(N2CCN(S(=O)(=O)c3ccc4c(c3)CCC(=O)N4)CC2)c1 24.6%, COc1ccc(C(=O)COC(=O)CNC(=O)c2ccc(Cl)cc2Cl)c(OC)c1 3.17%, Cc1cc(C)cc(NC(=O)CSCc2cnn(-c3ccccc3)c2-n2cccc2)c1 -0.62%, CCOc1ccc(NC(=O)CSCc2cnn(-c3ccccc3)c2-n2cccc2)cc1 -1.2%, Cc1cc2ccccc2n1CCNC(=O)C1CCCC1 23.5%, O=C(NCCn1ccc2ccccc21)C1CCCCC1 -2.31%, CC(C)CC(=O)NCc1ccc2[nH]c3c(c2c1)CCCC3 5.99%, O=C(CCN1CCC(c2ccc(Cl)s2)=N1)c1ccc(Cl)s1 -2.16%, CC(=O)NCC(=O)NC(Cc1ccccc1)C(N)=O (stereo not drawn) 18.9%, COc1cc(/C=C(\C#N)C(=O)N2CCOCC2)cc(Br)c1O -3.89%, CC(=C\C(=O)O)/C(=C/c1ccco1)C(=O)O 29.9%, NC(=O)/C(=C\c1ccco1)NC(=O)c1ccco1 13.1%, Cc1ccc2sc(N(CCCN(C)C)C(=O)c3ccc(S(=O)(=O)N4CCOCC4)cc3)nc2c1C 7.87%, Fc1cccc(COc2ccccc2CNc2ccccc2)c1 8.86%, O=C(O)c1ccc(CNCc2cccc(OCc3ccc(F)cc3)c2)cc1 -2.79%, COc1cc(CNC(C)(C)CO)cc(Br)c1OCc1ccccc1 14.2%, O=[N+]([O-])c1ccc(COc2cccc(CNc3ccc(F)cc3)c2)cc1 26.4%, CCOc1ccccc1CNc1ccc(O)cc1 -1.14%, C=CCOc1c(CNc2ccc(C(=O)O)cc2)cccc1OCC 5.17%, CCOc1cc(CNc2ccccc2)cc(Br)c1OCc1ccc(F)cc1 -2.02%, CCOc1cccc(CNn2cnnc2)c1OCc1ccccc1Cl 3.09%
